From PubChem BioAssay AID1159580 (chemical genetic matrix, 2015)
Among all 5,500 compounds or so, about 2,000 (36%) were called active. Inconclusive results (about 18%) are left out. The list shows a part of the results. Unmarked numbers belong to inactive results. No stated cut-off is given here; in the data, active means normalized growth mostly below about 0.91 (no sharp cut-off); inconclusive means no clear call, values can overlap the other calls; inactive means mostly above about 0.92.

Test: chemical genetic growth profiling, strain panel (AID 1159580);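 further: tested at 20 µM; growth read once vehicle control cultures reached saturation at 30 °C; 1 = growth at the plate median or of vehicle wells; lower values mean less growth of the strain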
Conditions: S. cerevisiae deletion strains, growth OD
[1] = locus YAL040C, strain CLN3, hits give low values
[2] = locus YER002W, strain NOP16, hits give low values
[3] = locus YNL175C, strain NOP13, hits give low values
[4] = locus YNL197C, strain WHI3, hits give low values
[5] = locus YNL224C, strain SQS1, hits give low values
[6] = locus YOR083W, strain WHI5 (second series), hits give low values

Structure (SMILES) | normalized growth [1] | normalized growth (locus YDR150W, strain NUM1, hits give low values) | normalized growth (locus YDR363W, strain ESC2, hits give low values) | normalized growth [2] | normalized growth (locus YGR078C, strain PAC10, hits give low values) | normalized growth (locus YJR075W, strain HOC1, hits give low values) | normalized growth (locus YMR307W, strain GAS1, hits give low values) | normalized growth [3] | normalized growth [4] | normalized growth [5] | normalized growth (locus YNL322C, strain KRE1, hits give low values) | normalized growth [6] | normalized growth (locus YPL055C, strain LGE1, hits give low values)
C[N+](C)(C)CC(=O)O | 0.989 | 0.995 | 1.02 | 1 | 0.998 | 1.01 | 1.02 | 1.01 | 1 | 1.01 | 1 | 1.01 | –
CC(=O)SCC[N+](C)(C)C | 1.12 [resistant] (active) | – | – | 1.04 | – | – | – | 1.02 | 1.02 | 0.972 | – | 0.982 | 1.01
